# USP30 block = inhibitors of human USP30 deubiquitinase | inhibition, % at 25 µM | AID 1645860 | purified USP30, Ub-rhodamine cleavage fluorescence | hit rate 5.3% among 47,000 | Q70CQ3
# USP17 inh = inhibitors of human USP17 deubiquitinase; purified USP17, Ub-rhodamine cleavage fluorescence, 3 h; inhibition, % at 50 µM; hit rate 6.5% among 47,000; AID 1645855
# USP28 block = inhibitors of human USP28 deubiquitinase; purified USP28, Ub-rhodamine cleavage fluorescence, 30 min; inhibition, % at 25 µM; hit rate 3% among 47,000; AID 1645857
# USP8 inh = inhibitors of human USP8 deubiquitinase; P40818; inhibition, % at 20 µM; hit rate 4.2% among 47,000; purified USP8, Ub-rhodamine cleavage fluorescence, 30 min
# Target sequence (P40818 whole entry, looked up): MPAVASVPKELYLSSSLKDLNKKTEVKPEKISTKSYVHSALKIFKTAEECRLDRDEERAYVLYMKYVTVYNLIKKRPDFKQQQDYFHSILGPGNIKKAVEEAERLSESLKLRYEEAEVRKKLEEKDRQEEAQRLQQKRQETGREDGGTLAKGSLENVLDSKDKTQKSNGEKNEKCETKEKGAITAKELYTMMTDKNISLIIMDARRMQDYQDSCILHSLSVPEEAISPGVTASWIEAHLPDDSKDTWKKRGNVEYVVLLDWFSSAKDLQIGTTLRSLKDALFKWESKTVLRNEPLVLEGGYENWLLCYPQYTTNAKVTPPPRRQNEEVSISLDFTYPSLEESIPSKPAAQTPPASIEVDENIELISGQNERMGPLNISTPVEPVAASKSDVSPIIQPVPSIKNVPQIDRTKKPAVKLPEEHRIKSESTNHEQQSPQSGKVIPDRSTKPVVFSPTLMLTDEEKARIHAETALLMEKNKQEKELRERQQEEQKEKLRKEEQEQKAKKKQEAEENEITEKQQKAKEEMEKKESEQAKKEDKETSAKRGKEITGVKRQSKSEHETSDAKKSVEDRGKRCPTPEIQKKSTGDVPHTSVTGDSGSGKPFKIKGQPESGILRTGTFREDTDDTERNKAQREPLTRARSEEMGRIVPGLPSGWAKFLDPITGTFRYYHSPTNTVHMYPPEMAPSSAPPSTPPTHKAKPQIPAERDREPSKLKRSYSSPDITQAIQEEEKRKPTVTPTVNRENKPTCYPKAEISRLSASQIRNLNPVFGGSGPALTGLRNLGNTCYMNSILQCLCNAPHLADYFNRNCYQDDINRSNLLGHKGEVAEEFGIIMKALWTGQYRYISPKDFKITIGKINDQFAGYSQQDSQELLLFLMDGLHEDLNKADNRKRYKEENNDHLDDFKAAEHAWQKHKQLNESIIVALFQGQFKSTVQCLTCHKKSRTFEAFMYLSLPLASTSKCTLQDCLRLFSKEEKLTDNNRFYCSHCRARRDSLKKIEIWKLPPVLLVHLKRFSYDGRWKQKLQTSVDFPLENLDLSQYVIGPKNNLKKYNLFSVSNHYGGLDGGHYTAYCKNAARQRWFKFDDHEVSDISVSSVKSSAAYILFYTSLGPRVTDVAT
# * = called active by the depositor; i = inactive; · = no result shown. This is a sample that favours compounds with a hit; in the whole collection about 13% have one here. Rule as the data show it: active = inhibition above about 30%; inactive = the rest.
SMILES,USP30 block,USP17 inh,USP28 block,USP8 inh
COc1ccc(Cl)cc1Nc1cc(C)c2ccccc2n1,16,11,4,12
CN1C[C@@H](NC(=O)c2ccc(C#N)cc2)C[C@H]1c1nc(-c2ccc(F)cc2)no1,-22,-24,-8,-1
CN1[C@@H](CCC(=O)N2CCCC2)CNC(=O)[C@@H]2[C@H]1CCN2Cc1ccccc1,2,-23,9,22
Cc1cccc(-c2noc(CCn3c(=O)[nH]c4ccccc4c3=O)n2)c1,18,61*,30*,14
Cc1cc(C)c(S(=O)(=O)N2CCC(C(=O)OC(C)C(=O)Nc3ccccc3-c3ccccc3)CC2)c(C)c1 (configuration not stated),-4,-2,3,0
CC(=O)c1ccc(N2C(=O)N(Cc3cccc([N+](=O)[O-])c3)c3ccccc3S2(=O)=O)cc1,53*,14,18,1
Cc1ccccc1S(=O)(=O)N1CCC(n2cnc3c(C)cccc3c2=O)CC1,6,-15,-8,-10
Cc1cccc(OCC(=O)Nc2ccc3c(c2)NC(=O)C(C)O3)c1 (configuration not stated),18,18,19,35*
O=C(Nc1ccc(OC(F)(F)F)cc1)NC1CCCc2ccccc21 (configuration not stated),-3,-3,-1,3
Cc1nc(SCC(=O)c2c(C)n(C)c3ccccc23)c2oc3ccccc3c2n1,0,-2,2,2
Cc1c(Cl)cccc1NC(=O)Cn1c(=O)cc(C(F)(F)F)c2c(-c3ccccc3)nn(C)c21,15,9,1,-30
O=C(CSc1nnc(-c2ccncc2)n1Cc1ccccc1)c1ccc2[nH]c(O)cc2c1,-48,58*,27,65*
CCN1C(=O)c2cccnc2Sc2cc(NC(=O)COc3ccc(OC)cc3)ccc21,0,18,20,13
CCc1ccc(NC(=O)C2CCN(c3nc4nc[nH]c(=O)c4s3)CC2)cc1,34*,14,-3,18
COc1cccc(NC(=O)C2CCN(C(=O)C3CC(=O)N(c4ccc(C)cc4)C3)CC2)c1 (configuration not stated),7,0,23,1
CN1CCC2(CC1)CN(S(=O)(=O)c1ccc(Cl)cc1)Cc1ccccc1O2,4,-13,-4,-1
O=C(Nc1nc2c(s1)CN(Cc1ccccc1)CC2)c1ccco1,6,3,13,-2
COc1ccc(NC(=O)Cn2c(-n3nc(C)cc3C)nc3c(c2=O)CCC3)cc1,12,0,6,-4
CCC(=O)N1c2ccccc2NC2=C(C(=O)CC(c3ccccc3OCc3ccccc3)C2)C1c1ccccc1 (configuration not stated),61*,36*,9,23
CCOc1ccc(C2=NCCNC3=C2C(c2ccccc2)N(c2ccccc2)C3=O)cc1 (configuration not stated),54*,7,20,30*
O=C(Cn1cnc2c(cnn2-c2cccc(Cl)c2)c1=O)N1CCCC1,-46,-23,-23,-37
CC1(C)Oc2ccc(C(=O)N3CCC([C@@H]4NC(=O)N[C@H]5OCCC[C@H]54)CC3)cc2NC1=O,32*,-1,8,1
COc1ccc(C)cc1NC(=O)CCn1cnc2ccccc2c1=O,0,-6,3,7
CN(C)S(=O)(=O)c1ccc(C(=O)Oc2ccc(-c3ccc(C#N)cc3)cc2)cc1,31*,18,3,14
O=C(O)CC1(CC(=O)NCc2cccc(Cl)c2)CCCCC1,-6,4,-15,6
SMILES,USP30 block,USP17 inh,USP28 block,USP8 inh
COc1ccc(-c2nc(-c3ccc(N4CCCCC4)cc3)no2)cc1OC,-78,-103,-23,0
COc1ccccc1CC(=O)NCc1ccc(C(=O)O)cc1,2,5,-4,0
Cc1cc([N+](=O)[O-])nn1CCCC(=O)Nc1ccc2c(c1)OCO2,3,22,14,45*
CCn1cc2c(n1)c(=O)n(Cc1ccc(C)cc1)c(=O)n2CC(=O)Nc1ccc(F)cc1,26,81*,18,26
CN1[C@@H](CCC(=O)N2CCN(c3ccccn3)CC2)CNC(=O)[C@@H]2[C@H]1CCN2C1CCCCC1,-2,-55,25,39*
C=C[C@@]1(C)CC[C@@]2(C)[C@@H](CC[C@]3(C)C(C)=C(O)C(=O)C[C@H]23)C1,37*,43*,12,1
CN1CCN(C(=O)C2c3c(ncn3C)CCN2C(=O)c2ccccc2)CC1 (configuration not stated),23,11,11,5
CNc1nc(C2CCN(C(=O)C3(c4cccc(C)c4)CCOCC3)C2)nc2c1CN(C)CC2 (configuration not stated),-56,-19,-14,-6
COc1ccc(NC(=O)c2sc3ncn(CC(=O)N4CCN(c5ccccn5)CC4)c(=O)c3c2C)cc1OC,-1,19,-1,1
CC1=C(C(=O)N2CCCCC2)C(c2ccc(Br)cc2)n2ncnc2N1 (configuration not stated),-2,·,47*,-69
O=C(Nc1ccc2[nH]ccc2c1)C1CCN(S(=O)(=O)c2ccccc2)CC1,45*,29,10,5
Cc1ccc(NC(=O)c2cc(-c3ccncc3)n[nH]2)c(Cl)c1,83*,64*,60*,-1
O=C(Nc1ccccc1)c1c(O)c2cnn(-c3ccc(F)cc3)c2[nH]c1=O,-11,7,2,16
CC(=O)NC(Cc1cccc(C)c1)C(=O)NC1CCN(c2nnnn2-c2ccccc2)CC1 (configuration not stated),19,10,11,12
CCCC(=O)c1c[nH]c(C(=O)NCc2ccc(F)cc2)c1,23,69*,35*,24
Cc1ccc(/C=C(\C(=O)N(C)Cc2ccccc2)n2ccccc2=O)cc1,1,8,4,19
O=S1(=O)CCN(Cc2ccccc2)c2c(OCC3CCCO3)nc(F)c(Cl)c21 (configuration not stated),-3,-1,5,-18
O=C(Nc1ccc2c(c1)OCCO2)C1CCN(C(=O)c2cc(-c3cccnc3)n[nH]2)CC1,6,-3,53*,-9
CN1[C@@H](CCC(=O)NCc2cccnc2)CNC(=O)[C@@H]2[C@H]1CCN2Cc1ncc[nH]1,-3,-65,10,-11
COc1cccc(C(=O)N2c3ncnn3C3(CCCCC3)[C@@H]3CCCC[C@@H]32)c1,4,-8,-3,-10
COc1cc(OC)cc(-n2c(=O)c3sccc3n(CC(=O)c3ccc(F)cc3)c2=O)c1,56*,20,10,8
COc1ccc(-c2ccc(CNCC3CCNCC3)o2)cc1Cl,0,2,11,0
COc1ccc(S(=O)(=O)n2c(SCC(=O)Nc3ccc(Oc4ccccc4)cc3)nc3ccccc32)cc1,-72,15,45*,-24
c1ccc(-c2cc3n(c2)CCc2cc4c(cc2-3)OCO4)cc1,-390,-59,-34,21
CCOc1ccccc1C(=O)Nc1ccc2c(c1)Sc1ncccc1C(=O)N2C,0,53*,40*,-2
COc1ccc(-c2cc3n(C)c(C)c(CCC(=O)NCc4ccccc4F)c(=O)n3n2)cc1,-56,28,-7,-158

# Compound activity deposited in PubChem by Buhrlage Lab, Dana-Farber Cancer Institute and Novartis Institutes for BioMedical Research (Cambridge, Mass).
